Test results from PMC12820563, “FoxP3 forms a head-to-head dimer in vivo and stabilizes its multimerization on adjacent microsatellites”.
Whole data set: some 16,000 sequences, median “rpm ratio (pull-down/input)” near 0.94, cut for the highest 2% near 1.7. For the sample, the highest values were picked, then their nearest neighbours and some sequences at random.

molecular target: T1, MBP-FoxP1dN (Mus musculus, UniProt P58462 326-579); experiment: PD-seq (MBP pull-down with sequencing); 20 mM Tris-HCl pH 7.5, 100 mM NaCl, 1.5 mM MgCl2, 0.4 uM protein, 0.1 uM dsDNA library, 30 min, room temperature, amylose pull-down; high values mean tight binding; details: protein: recombinant; tags: His6-MBP; chain copies: 2; dsDNA, one strand shown
T1 sequence: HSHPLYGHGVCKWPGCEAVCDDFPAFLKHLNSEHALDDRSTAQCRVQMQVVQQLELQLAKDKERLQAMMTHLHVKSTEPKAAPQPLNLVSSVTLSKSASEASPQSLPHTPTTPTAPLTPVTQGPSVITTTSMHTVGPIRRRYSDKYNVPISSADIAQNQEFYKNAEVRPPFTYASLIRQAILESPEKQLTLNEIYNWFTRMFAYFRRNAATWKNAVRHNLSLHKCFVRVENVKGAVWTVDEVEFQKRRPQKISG
Outline: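 Binding is the reads-per-million enrichment of pull-down relative to input, pooled across replicates. For this, 0.4 µM His6-MBP-tagged mouse FoxP3 or FoxP1 fragment lacking the N-terminus, made in E. coli, was incubated with 0.1 µM Klenow-filled double-stranded degenerate DNA library for 30 min at room temperature in Tris pH 7.5 buffer with NaCl and MgCl2. Complexes bound to amylose resin were washed three times before proteinase K released the DNA for PCR barcoding and Illumina sequencing.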

In order of rising binding signal:
1. GATGATTGTTCTCCCAGCTGATGAATTGAGGTCTTCGAGTAAACAAATTTTCCTAATCTTTCTGTTCAAGCGCCATCTAC  0.786 RPM ratio (pull-down/input)
2. GATGATTGTTCTCCCAGCTGATGAATTGGTCTGGTCGAGTAAACAAATTTTCCTAATCTTTCTGTTCAAGCGCCATCTAC  0.807 RPM ratio (pull-down/input)
3. GATGATTGTTCTCCCAGCTGATGAATTGGATTCTTCGAGTAAACAAATTTTCCTAATCTTTCTGTTCAAGCGCCATCTAC  0.813 RPM ratio (pull-down/input)
4. GATGATTGTTCTCCCAGCTGATGAATTCATCGCCTCGAGTAAACAAATTTTCCTAATCTTTCTGTTCAAGCGCCATCTAC  0.873 RPM ratio (pull-down/input)
5. GATGATTGTTCTCCCAGCTGATGAATTAGAAACTTCGAGTAAACAAATTTTCCTAATCTTTCTGTTCAAGCGCCATCTAC  0.892 RPM ratio (pull-down/input)
6. GATGATTGTTCTCCCAGCTGATGAATTTGGGTCTTCGAGTAAACAAATTTTCCTAATCTTTCTGTTCAAGCGCCATCTAC  0.904 RPM ratio (pull-down/input)
7. GATGATTGTTCTCCCAGCTGATGAATTCTATTCATCGAGTAAACAAATTTTCCTAATCTTTCTGTTCAAGCGCCATCTAC  0.915 RPM ratio (pull-down/input)
8. GATGATTGTTCTCCCAGCTGATGAATTGAGATTTTCGAGTAAACAAATTTTCCTAATCTTTCTGTTCAAGCGCCATCTAC  0.923 RPM ratio (pull-down/input)
9. GATGATTGTTCTCCCAGCTGATGAATTACGGGGTTCGAGTAAACAAATTTTCCTAATCTTTCTGTTCAAGCGCCATCTAC  0.931 RPM ratio (pull-down/input)
10. GATGATTGTTCTCCCAGCTGATGAATTGAATTGATCGAGTAAACAAATTTTCCTAATCTTTCTGTTCAAGCGCCATCTAC  0.941 RPM ratio (pull-down/input)
11. GATGATTGTTCTCCCAGCTGATGAATTTTTTTGATCGAGTAAACAAATTTTCCTAATCTTTCTGTTCAAGCGCCATCTAC  0.955 RPM ratio (pull-down/input)
12. GATGATTGTTCTCCCAGCTGATGAATTATATCGATCGAGTAAACAAATTTTCCTAATCTTTCTGTTCAAGCGCCATCTAC  0.956 RPM ratio (pull-down/input)
13. GATGATTGTTCTCCCAGCTGATGAATTGATCTGATCGAGTAAACAAATTTTCCTAATCTTTCTGTTCAAGCGCCATCTAC  0.968 RPM ratio (pull-down/input)
14. GATGATTGTTCTCCCAGCTGATGAATTCTTTTGATCGAGTAAACAAATTTTCCTAATCTTTCTGTTCAAGCGCCATCTAC  0.969 RPM ratio (pull-down/input)
15. GATGATTGTTCTCCCAGCTGATGAATTCAATTGATCGAGTAAACAAATTTTCCTAATCTTTCTGTTCAAGCGCCATCTAC  1.02 RPM ratio (pull-down/input)
16. GATGATTGTTCTCCCAGCTGATGAATTTCTGTGATCGAGTAAACAAATTTTCCTAATCTTTCTGTTCAAGCGCCATCTAC  1.02 RPM ratio (pull-down/input)
17. GATGATTGTTCTCCCAGCTGATGAATTGATTTGATCGAGTAAACAAATTTTCCTAATCTTTCTGTTCAAGCGCCATCTAC  1.07 RPM ratio (pull-down/input)
18. GATGATTGTTCTCCCAGCTGATGAATTACAAGGTTCGAGTAAACAAATTTTCCTAATCTTTCTGTTCAAGCGCCATCTAC  1.09 RPM ratio (pull-down/input)
19. GATGATTGTTCTCCCAGCTGATGAATTTGATTGATCGAGTAAACAAATTTTCCTAATCTTTCTGTTCAAGCGCCATCTAC  1.1 RPM ratio (pull-down/input)
20. GATGATTGTTCTCCCAGCTGATGAATTCACCACATCGAGTAAACAAATTTTCCTAATCTTTCTGTTCAAGCGCCATCTAC  1.12 RPM ratio (pull-down/input)
21. GATGATTGTTCTCCCAGCTGATGAATTTGATGCGTCGAGTAAACAAATTTTCCTAATCTTTCTGTTCAAGCGCCATCTAC  1.13 RPM ratio (pull-down/input)
22. GATGATTGTTCTCCCAGCTGATGAATTGATCTATTCGAGTAAACAAATTTTCCTAATCTTTCTGTTCAAGCGCCATCTAC  1.15 RPM ratio (pull-down/input)
23. GATGATTGTTCTCCCAGCTGATGAATTGATCTAATCGAGTAAACAAATTTTCCTAATCTTTCTGTTCAAGCGCCATCTAC  1.19 RPM ratio (pull-down/input)
24. GATGATTGTTCTCCCAGCTGATGAATTAAACAGGTCGAGTAAACAAATTTTCCTAATCTTTCTGTTCAAGCGCCATCTAC  1.21 RPM ratio (pull-down/input)
25. GATGATTGTTCTCCCAGCTGATGAATTGTCAACTTCGAGTAAACAAATTTTCCTAATCTTTCTGTTCAAGCGCCATCTAC  1.31 RPM ratio (pull-down/input)
26. GATGATTGTTCTCCCAGCTGATGAATTGTGATGATCGAGTAAACAAATTTTCCTAATCTTTCTGTTCAAGCGCCATCTAC  1.42 RPM ratio (pull-down/input)
27. GATGATTGTTCTCCCAGCTGATGAATTGTTTTGATCGAGTAAACAAATTTTCCTAATCTTTCTGTTCAAGCGCCATCTAC  2.01 RPM ratio (pull-down/input)
28. GATGATTGTTCTCCCAGCTGATGAATTCTATTGATCGAGTAAACAAATTTTCCTAATCTTTCTGTTCAAGCGCCATCTAC  2.09 RPM ratio (pull-down/input)
29. GATGATTGTTCTCCCAGCTGATGAATTCTGTTGATCGAGTAAACAAATTTTCCTAATCTTTCTGTTCAAGCGCCATCTAC  2.26 RPM ratio (pull-down/input)
30. GATGATTGTTCTCCCAGCTGATGAATTGTTGTGATCGAGTAAACAAATTTTCCTAATCTTTCTGTTCAAGCGCCATCTAC  2.32 RPM ratio (pull-down/input)
31. GATGATTGTTCTCCCAGCTGATGAATTTTGTTGATCGAGTAAACAAATTTTCCTAATCTTTCTGTTCAAGCGCCATCTAC  2.8 RPM ratio (pull-down/input)
